Assay outcomes: PubChem BioAssay, National Center for Advancing Translational Sciences (NCATS)
Most compounds without a hit are left out; they make up all but 2.4% or so of the library.
D2 ag-1: agonists of human D2 dopamine receptor (beta-arrestin); DiscoveRx PathHunter D2 beta-arrestin, luminescence, 90 min; 100% = 57 uM dopamine signal; AID 624465; activation, % (concentration not given with the values); P14416; 360,000 compounds, 0.084% hits; in the data active = activation above about 40%
Target sequence (P14416 whole entry, looked up): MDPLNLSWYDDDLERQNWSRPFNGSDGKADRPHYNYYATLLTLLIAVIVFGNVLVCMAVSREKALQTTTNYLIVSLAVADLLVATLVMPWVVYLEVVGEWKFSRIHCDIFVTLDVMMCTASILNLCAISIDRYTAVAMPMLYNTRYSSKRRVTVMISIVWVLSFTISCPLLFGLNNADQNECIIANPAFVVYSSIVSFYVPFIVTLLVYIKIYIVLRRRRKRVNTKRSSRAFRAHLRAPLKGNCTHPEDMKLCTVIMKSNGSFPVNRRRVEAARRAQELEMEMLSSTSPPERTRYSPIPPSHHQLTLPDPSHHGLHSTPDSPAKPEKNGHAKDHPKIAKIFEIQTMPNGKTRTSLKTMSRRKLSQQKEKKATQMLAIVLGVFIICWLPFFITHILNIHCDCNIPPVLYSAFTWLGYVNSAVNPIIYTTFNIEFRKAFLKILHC
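DiscoveRx PathHunter D2 beta-arrestin cells (2,100/well) attached overnight, then compound-stimulated 90 min at 37 C in HBSS/10 mM HEPES/0.1% Tween-20 buffer; beta-galactosidase complementation read by luminescence after 1 h at ambient temperature. Dopamine 57 uM final (EC100) as control.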
D2 ag-2: agonists of human D2 dopamine receptor; HEK293 T-REx D2 cells, calcium flux agonist mode; activation, % at 2 µM; 340,000 compounds, 0.53% hits;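 active = activation over 3 SD above normal in the single-dose calcium agonist read, cut at about 30% in these data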; note: 0% is about no effect
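HEK293 Trex D2 cells, tetracycline-induced, o/n 30 C 5% CO2; no-wash Ca dye, RT 30–90 min; 10-cycle baseline, 23 nl cpd added, kinetic Ca read 180 s; agonist hits = positive Ca response.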
D2 antag: D2 dopamine receptor (human) antagonism; P14416; HEK293 TREx D2 cells, calcium flux, dopamine EC80; inhibition, % at 10 µM; 340,000 compounds, 2% hits; in the data active = inhibition above about 30%; inactive = below that, where a call was filed; note: 0% is about no effect
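Antagonism is scored as inhibition of an EC80 dopamine-evoked calcium signal in a force-coupled, tetracycline-inducible HEK293 T-REx D2 line, with compound present 180 s before agonist.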
D2 PAM-1: positively modulates the human D2 dopamine receptor allosterically | P14416 | HEK293 T-REx D2, calcium flux, EC20 dopamine potentiation | potentiation, % at 10 µM | 340,000 compounds, 0.34% hits | AID 485347;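 active = potentiation over 3 SD above the plate norm, cut at about 30% in these data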; note: 0% is about no effect
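Cells plated with tetracycline inducer and held overnight at 30 C; calcium dye loaded 30–90 min at room temperature; baseline taken, compound added and read 180 s; EC20 dopamine then added and read 180 s.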
D2 PAM-2: positive allosteric modulators of human D2 dopamine receptor | P14416 | DiscoveRx D2 beta-arrestin cells, luminescence, 90 min; 100% = 57 uM dopamine signal | potentiation, % (concentration not given with the values) | 360,000 compounds, 0.23% hits | AID 624464; in the data active = potentiation above about 50%
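D2 cells co-treated with compound plus 50 nM dopamine (EC20) for 90 min at 37 deg C to detect potentiation. Beta-arrestin recruitment was read as enzyme-fragment luminescence after 1 h at ambient temperature. Full response was set by 57 uM dopamine.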
* hit, by the source's call.

CC1CN(CC(=O)Nc2ccc(Br)cn2)CC(C)O1 (stereo not drawn) was read as D2 ag-1 2, D2 ag-2 2, D2 antag -19, D2 PAM-1 13 and D2 PAM-2 2.
O=C(NCC(Cl)c1ccc2ccccc2c1)c1c(F)cccc1F (stereo not drawn) was read as D2 ag-1 2, D2 ag-2 0, D2 antag 69*, D2 PAM-1 0 and D2 PAM-2 -13.
For CC1CN(CC(=O)c2c(N)n(Cc3ccccc3)c(=O)n(C)c2=O)CC(C)O1 (stereo not drawn) the results were D2 ag-1 -1, D2 ag-2 2, D2 antag 36*, D2 PAM-1 6 and D2 PAM-2 1.
`Cc1ccc(C(=O)NCCc2csc(C)n2)cc1` gave D2 ag-1 -7, D2 ag-2 0, D2 antag 43*, D2 PAM-1 2 and D2 PAM-2 -2.
Screening COc1ccc(C2N(S(=O)(=O)c3ccc(C)cc3)CCN2S(=O)(=O)c2ccc(C)cc2)cc1 returned D2 ag-1 0, D2 ag-2 1, D2 antag 36*, D2 PAM-1 -4 and D2 PAM-2 -13.
`COc1ccc(/C(N)=N/OC(=O)c2cccc([N+](=O)[O-])c2C)cc1` gave D2 ag-1 3, D2 ag-2 1, D2 antag -5, D2 PAM-1 -10 and D2 PAM-2 4.
Screening COc1ccc(-n2c(-c3ccccc3F)nc3c(cnn3-c3ccc(C)cc3)c2=O)cc1 returned D2 ag-2 0 and D2 PAM-1 -2.
`Cc1ccc2c(c1Br)/C(=N/N1C(=O)c3ccccc3C1=O)C(=O)N2` gave D2 ag-1 -18, D2 ag-2 1, D2 antag 16, D2 PAM-1 25 and D2 PAM-2 -52.
For COc1ccccc1-c1ccc(/C=C2/C=C(CC(C)C)OC2=O)o1 the results were D2 ag-1 -4, D2 ag-2 3, D2 antag 33*, D2 PAM-1 8 and D2 PAM-2 -9.
For COc1ccccc1NC(=O)NCC1(N(C)C)CCCCC1 the results were D2 ag-1 -4, D2 ag-2 0, D2 antag 59*, D2 PAM-1 -17 and D2 PAM-2 -16.
Screening COc1ccccc1C1CCN(Cc2cccc3ccccc23)CC1 returned D2 ag-1 0, D2 ag-2 -3, D2 antag 82*, D2 PAM-1 -34 and D2 PAM-2 -11.
For CCc1ccccc1NC(=O)C(=O)NCC(c1cccnc1)N1CCN(c2ccccc2F)CC1 (stereo not drawn) the results were D2 ag-2 0 and D2 PAM-1 1.
For Clc1ccc(OCCNCCc2ccccc2)cc1 the results were D2 ag-1 0, D2 ag-2 3, D2 antag 54*, D2 PAM-1 -22 and D2 PAM-2 -6.
For COC(=O)c1c(NC(=O)CCCOc2ccccc2C)sc2c1CCC2 the results were D2 ag-2 -2 and D2 PAM-1 3.
CCN(C(=O)c1cnc(N2CCN(c3ncccn3)CC2)c2ccccc12)c1cccc(Cl)c1 was read as D2 ag-1 -3, D2 ag-2 1, D2 antag 46*, D2 PAM-1 25 and D2 PAM-2 -14.
For c1ccc(OCCNc2nc(NCC3CC3)nc3cc(-c4ccccc4)sc23)cc1 the results were D2 ag-1 44* and D2 PAM-2 -20.
`COc1ccc(NC(=O)C2(C)CCN2Cc2ccccc2Cl)cc1OC` (stereo not drawn) gave D2 ag-1 7 and D2 PAM-2 2.
`O=C(CCCn1c(=O)c2ccccc2n(Cc2ccc(F)cc2Cl)c1=O)NCCc1ccc(Cl)cc1` gave D2 ag-2 0 and D2 PAM-1 1.
For CCCCCCCCOc1ccc(C2CC(=O)NC2=O)cc1 (stereo not drawn) the results were D2 ag-1 -4, D2 ag-2 1, D2 antag -1, D2 PAM-1 1 and D2 PAM-2 -9.
